Assays:
[1] = molecular target: Sphingosine kinase 1 (Homo sapiens) (UniProt Q9NYA1); conditions: at 1 µM;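 note: mean SPHK1 inhibition value reported from the GSK PKIS kinase panel screen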
[2] = molecular target: T1, Sphingosine kinase 2 (Homo sapiens) (UniProt Q9NRA0); conditions: at 0.1 µM
T1 sequence (whole entry): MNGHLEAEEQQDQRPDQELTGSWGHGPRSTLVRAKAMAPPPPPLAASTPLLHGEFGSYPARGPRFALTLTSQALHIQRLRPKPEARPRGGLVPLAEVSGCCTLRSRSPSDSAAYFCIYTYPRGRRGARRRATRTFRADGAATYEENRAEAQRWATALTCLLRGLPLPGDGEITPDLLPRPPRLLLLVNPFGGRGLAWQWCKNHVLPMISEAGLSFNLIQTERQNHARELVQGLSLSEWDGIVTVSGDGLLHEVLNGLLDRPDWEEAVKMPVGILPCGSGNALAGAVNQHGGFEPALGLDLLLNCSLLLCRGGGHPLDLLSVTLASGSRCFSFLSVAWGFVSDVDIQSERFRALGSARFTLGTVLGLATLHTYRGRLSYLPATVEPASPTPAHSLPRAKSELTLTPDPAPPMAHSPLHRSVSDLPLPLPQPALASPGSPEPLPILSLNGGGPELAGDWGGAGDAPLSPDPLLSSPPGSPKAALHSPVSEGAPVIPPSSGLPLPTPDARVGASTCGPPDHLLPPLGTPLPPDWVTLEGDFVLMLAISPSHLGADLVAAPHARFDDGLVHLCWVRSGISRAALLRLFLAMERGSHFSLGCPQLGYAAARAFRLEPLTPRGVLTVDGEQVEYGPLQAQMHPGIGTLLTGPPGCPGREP

[3] = molecular target: T1, Sphingosine kinase 2 (Homo sapiens); conditions: at 1 µM
[4] = molecular target: Casein kinase II subunit alpha (Homo sapiens) (UniProt P68400); conditions: at 0.1 µM
[5] = molecular target: Casein kinase II subunit alpha (Homo sapiens) (UniProt P68400); conditions: at 1 µM
[6] = molecular target: T2, Inhibitor of nuclear factor kappa-B kinase subunit alpha (Homo sapiens) (UniProt O15111); conditions: at 0.1 µM
T2 sequence (whole entry): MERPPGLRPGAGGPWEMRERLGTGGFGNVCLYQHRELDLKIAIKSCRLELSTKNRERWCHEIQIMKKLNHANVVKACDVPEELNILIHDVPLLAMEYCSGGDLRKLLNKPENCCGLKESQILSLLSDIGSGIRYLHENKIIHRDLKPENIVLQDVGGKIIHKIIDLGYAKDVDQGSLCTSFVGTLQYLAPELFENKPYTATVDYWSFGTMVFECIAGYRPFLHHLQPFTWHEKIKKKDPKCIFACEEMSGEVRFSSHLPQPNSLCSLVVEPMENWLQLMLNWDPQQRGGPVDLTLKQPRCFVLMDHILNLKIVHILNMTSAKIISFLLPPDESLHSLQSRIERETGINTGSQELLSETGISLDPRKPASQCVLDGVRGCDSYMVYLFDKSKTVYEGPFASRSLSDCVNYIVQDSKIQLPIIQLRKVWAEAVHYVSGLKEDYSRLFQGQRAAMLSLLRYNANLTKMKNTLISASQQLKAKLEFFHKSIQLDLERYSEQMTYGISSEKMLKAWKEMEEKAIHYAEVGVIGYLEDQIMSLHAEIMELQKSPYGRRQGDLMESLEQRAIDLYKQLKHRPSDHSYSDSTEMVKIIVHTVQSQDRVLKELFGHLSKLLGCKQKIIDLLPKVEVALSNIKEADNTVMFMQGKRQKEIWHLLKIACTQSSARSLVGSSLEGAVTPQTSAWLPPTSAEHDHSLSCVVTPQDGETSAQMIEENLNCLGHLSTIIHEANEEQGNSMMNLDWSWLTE

[7] = molecular target: T2, Inhibitor of nuclear factor kappa-B kinase subunit alpha (Homo sapiens); conditions: at 1 µM
[8] = molecular target: T3, Inhibitor of nuclear factor kappa-B kinase subunit beta (Homo sapiens) (UniProt O14920); conditions: at 0.1 µM
T3 sequence (whole entry): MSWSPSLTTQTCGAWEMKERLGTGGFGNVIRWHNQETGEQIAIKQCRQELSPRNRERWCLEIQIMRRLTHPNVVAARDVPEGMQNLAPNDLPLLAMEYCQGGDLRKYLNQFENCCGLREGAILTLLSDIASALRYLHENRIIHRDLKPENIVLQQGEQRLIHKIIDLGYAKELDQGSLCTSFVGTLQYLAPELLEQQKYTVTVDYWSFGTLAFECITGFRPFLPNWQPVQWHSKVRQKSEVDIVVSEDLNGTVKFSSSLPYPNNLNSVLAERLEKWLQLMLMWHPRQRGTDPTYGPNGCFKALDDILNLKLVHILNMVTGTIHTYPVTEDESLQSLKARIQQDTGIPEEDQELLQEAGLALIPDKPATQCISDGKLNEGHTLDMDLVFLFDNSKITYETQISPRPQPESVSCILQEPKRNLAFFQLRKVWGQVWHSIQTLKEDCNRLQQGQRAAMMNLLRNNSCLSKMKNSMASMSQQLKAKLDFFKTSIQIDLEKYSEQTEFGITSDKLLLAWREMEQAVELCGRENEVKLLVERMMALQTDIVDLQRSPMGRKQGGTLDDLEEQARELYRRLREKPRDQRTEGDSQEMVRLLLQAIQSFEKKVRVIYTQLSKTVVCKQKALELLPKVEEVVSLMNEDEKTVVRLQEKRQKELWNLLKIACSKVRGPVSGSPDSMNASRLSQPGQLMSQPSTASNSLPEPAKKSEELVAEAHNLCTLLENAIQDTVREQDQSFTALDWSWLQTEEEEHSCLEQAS

[9] = molecular target: T3, Inhibitor of nuclear factor kappa-B kinase subunit beta (Homo sapiens); conditions: at 1 µM
[10] = molecular target: T4, Inhibitor of nuclear factor kappa-B kinase subunit epsilon (Homo sapiens) (UniProt Q14164); conditions: at 0.1 µM
T4 sequence (whole entry): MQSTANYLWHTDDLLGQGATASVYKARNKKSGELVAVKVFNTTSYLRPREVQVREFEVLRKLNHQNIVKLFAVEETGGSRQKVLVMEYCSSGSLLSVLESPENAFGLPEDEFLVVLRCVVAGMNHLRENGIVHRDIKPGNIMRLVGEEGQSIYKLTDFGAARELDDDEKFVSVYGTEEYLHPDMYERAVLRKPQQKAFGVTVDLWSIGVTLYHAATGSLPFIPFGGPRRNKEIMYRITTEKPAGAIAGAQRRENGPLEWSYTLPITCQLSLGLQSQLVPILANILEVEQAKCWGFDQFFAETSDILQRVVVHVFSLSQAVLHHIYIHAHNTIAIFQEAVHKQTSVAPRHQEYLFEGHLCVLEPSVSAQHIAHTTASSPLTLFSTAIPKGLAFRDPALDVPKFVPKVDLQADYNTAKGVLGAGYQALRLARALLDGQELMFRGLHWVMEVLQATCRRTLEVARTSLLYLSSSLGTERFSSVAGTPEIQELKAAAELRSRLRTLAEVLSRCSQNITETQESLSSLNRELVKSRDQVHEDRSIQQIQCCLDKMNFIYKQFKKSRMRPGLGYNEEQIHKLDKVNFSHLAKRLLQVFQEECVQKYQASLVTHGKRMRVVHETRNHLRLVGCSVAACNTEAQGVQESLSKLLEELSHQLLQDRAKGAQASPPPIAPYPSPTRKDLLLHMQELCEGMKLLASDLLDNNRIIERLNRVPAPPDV

[11] = molecular target: T4, Inhibitor of nuclear factor kappa-B kinase subunit epsilon (Homo sapiens); conditions: at 1 µM
[12] = molecular target: T5, Serine/threonine-protein kinase Nek1 (Homo sapiens) (UniProt Q96PY6); conditions: at 0.1 µM
T5 sequence (whole entry): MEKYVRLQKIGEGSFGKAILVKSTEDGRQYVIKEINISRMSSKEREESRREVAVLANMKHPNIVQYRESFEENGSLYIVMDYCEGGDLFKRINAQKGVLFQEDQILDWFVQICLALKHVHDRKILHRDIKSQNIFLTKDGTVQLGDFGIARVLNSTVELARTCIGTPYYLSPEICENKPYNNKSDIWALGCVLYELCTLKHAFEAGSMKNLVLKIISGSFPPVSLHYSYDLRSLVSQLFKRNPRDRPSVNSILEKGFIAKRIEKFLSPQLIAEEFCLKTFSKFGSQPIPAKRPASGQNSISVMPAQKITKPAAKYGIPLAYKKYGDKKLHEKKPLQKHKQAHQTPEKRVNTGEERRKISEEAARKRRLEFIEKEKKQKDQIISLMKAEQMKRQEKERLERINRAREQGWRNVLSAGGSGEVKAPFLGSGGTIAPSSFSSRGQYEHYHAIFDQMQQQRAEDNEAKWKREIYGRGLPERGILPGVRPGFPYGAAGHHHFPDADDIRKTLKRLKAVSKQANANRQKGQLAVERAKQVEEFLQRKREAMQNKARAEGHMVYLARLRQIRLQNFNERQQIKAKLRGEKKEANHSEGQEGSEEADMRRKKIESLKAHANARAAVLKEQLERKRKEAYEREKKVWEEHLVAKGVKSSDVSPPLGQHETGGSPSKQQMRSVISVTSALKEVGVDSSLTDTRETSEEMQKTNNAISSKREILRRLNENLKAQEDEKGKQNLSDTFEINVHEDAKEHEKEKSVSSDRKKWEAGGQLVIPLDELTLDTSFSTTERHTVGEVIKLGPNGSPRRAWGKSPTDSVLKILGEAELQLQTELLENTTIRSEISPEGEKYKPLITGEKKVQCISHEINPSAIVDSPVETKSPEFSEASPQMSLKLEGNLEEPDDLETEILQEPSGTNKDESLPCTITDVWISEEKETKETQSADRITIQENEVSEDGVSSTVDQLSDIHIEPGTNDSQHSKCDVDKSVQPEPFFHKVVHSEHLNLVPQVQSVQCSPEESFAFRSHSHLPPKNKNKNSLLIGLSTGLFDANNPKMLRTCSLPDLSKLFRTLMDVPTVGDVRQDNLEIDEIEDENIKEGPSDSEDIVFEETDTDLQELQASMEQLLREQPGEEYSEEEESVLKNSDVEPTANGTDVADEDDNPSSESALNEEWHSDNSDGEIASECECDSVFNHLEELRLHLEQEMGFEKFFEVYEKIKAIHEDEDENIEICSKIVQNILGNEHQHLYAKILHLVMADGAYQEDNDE

[13] = molecular target: T5, Serine/threonine-protein kinase Nek1 (Homo sapiens); conditions: at 1 µM
[14] = molecular target: T6, Serine/threonine-protein kinase Nek2 (Homo sapiens) (UniProt P51955); conditions: at 0.1 µM
T6 sequence (whole entry): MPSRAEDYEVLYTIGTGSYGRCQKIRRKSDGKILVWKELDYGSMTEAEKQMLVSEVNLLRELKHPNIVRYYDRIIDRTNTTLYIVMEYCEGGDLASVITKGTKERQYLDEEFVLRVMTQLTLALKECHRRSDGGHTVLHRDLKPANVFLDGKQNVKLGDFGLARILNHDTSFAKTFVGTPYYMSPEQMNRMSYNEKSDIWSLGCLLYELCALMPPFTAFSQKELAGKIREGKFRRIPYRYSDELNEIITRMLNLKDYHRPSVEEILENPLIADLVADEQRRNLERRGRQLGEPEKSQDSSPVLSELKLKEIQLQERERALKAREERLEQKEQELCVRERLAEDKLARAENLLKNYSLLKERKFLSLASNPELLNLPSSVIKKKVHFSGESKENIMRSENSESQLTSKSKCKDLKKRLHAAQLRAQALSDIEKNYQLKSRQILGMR

[15] = molecular target: T6, Serine/threonine-protein kinase Nek2 (Homo sapiens); conditions: at 1 µM
[16] = molecular target: Serine/threonine-protein kinase Nek6 (Homo sapiens) (UniProt Q9HC98); conditions: at 0.1 µM
[17] = molecular target: Serine/threonine-protein kinase Nek6 (Homo sapiens) (UniProt Q9HC98); conditions: at 1 µM
[18] = molecular target: Serine/threonine-protein kinase Nek7 (Homo sapiens) (UniProt Q8TDX7); conditions: at 0.1 µM
[19] = molecular target: Serine/threonine-protein kinase Nek7 (Homo sapiens) (UniProt Q8TDX7); conditions: at 1 µM
[20] = molecular target: T7, Serine/threonine-protein kinase Nek9 (Homo sapiens) (UniProt Q8TD19); conditions: at 0.1 µM;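 note: reported value is the mean percent inhibition of NEK9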
T7 sequence (whole entry): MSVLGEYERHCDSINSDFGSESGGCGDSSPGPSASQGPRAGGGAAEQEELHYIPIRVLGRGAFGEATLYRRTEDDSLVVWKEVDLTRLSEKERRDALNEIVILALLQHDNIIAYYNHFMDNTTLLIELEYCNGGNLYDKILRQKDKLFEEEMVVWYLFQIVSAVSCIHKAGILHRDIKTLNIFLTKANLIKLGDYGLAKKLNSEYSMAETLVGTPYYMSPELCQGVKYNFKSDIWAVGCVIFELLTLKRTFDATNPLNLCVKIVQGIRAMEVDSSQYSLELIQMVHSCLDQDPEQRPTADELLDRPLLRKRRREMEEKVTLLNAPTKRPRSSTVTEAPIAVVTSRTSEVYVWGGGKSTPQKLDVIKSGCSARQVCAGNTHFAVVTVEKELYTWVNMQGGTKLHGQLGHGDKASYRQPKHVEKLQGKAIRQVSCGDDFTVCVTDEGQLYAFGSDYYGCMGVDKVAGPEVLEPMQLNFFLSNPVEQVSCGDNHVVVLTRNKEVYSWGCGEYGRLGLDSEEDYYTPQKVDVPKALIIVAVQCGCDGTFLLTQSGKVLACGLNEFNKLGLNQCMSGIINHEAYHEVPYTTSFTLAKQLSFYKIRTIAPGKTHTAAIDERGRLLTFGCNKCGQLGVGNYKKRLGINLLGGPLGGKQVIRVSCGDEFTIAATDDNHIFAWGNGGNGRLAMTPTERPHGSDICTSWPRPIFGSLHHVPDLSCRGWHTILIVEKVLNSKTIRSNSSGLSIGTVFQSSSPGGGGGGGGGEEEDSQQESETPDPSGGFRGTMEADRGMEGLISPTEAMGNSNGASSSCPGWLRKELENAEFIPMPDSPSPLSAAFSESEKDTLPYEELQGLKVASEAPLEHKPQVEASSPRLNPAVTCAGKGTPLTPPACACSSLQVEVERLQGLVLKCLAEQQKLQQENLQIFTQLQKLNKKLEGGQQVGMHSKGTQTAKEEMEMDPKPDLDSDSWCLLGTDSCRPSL

Serine/threonine-protein kinase Nek6 (Homo sapiens), sequence (Q9HC98 whole entry): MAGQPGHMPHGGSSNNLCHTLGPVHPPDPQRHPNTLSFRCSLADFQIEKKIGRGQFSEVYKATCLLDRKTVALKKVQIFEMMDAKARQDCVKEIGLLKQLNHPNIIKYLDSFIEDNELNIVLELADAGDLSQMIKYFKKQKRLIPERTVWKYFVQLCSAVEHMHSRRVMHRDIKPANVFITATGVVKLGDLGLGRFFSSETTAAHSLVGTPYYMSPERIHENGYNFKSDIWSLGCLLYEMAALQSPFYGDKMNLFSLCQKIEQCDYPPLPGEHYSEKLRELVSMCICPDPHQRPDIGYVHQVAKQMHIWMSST
Casein kinase II subunit alpha (Homo sapiens), sequence (P68400 whole entry, looked up): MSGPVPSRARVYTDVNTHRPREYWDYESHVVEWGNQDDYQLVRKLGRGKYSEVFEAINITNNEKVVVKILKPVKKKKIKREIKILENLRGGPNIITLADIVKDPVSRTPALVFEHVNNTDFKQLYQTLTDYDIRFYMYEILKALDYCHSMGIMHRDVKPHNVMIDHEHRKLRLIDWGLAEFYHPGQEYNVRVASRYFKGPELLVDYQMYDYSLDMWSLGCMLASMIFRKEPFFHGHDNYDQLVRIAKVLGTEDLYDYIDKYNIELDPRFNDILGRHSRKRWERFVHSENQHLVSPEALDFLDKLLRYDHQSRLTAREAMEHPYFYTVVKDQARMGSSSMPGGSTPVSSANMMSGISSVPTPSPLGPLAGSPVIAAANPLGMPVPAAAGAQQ
Serine/threonine-protein kinase Nek7 (Homo sapiens), sequence (Q8TDX7 whole entry, looked up): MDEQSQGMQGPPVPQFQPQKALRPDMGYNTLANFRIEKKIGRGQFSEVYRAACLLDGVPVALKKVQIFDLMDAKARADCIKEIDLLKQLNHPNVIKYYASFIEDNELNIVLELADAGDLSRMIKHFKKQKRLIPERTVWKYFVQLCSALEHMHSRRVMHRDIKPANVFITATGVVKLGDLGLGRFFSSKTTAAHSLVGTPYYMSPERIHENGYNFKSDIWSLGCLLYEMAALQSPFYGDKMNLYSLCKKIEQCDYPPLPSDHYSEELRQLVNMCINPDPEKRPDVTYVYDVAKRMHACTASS
Sphingosine kinase 1 (Homo sapiens), sequence (Q9NYA1 whole entry): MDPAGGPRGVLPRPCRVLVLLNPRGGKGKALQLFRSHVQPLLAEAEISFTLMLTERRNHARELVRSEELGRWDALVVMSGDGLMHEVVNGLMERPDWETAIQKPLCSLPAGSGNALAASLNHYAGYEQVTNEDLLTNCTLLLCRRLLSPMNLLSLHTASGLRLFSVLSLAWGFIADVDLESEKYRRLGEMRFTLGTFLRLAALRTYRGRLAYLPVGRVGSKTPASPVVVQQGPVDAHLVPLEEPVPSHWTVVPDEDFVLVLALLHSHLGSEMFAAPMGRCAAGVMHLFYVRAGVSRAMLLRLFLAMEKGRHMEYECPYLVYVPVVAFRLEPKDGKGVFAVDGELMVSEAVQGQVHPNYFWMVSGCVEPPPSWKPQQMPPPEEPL

CC(C)c1ccc2c(c1)NC(=O)/C2=N/Nc1ccc(S(N)(=O)=O)cc1
inhibition [1]: -1.85%
inhibition [2]: 0.61%
inhibition [3]: 1.73%
inhibition [4]: 4.26%
inhibition [5]: 0.39%
inhibition [6]: -1.84%
inhibition [7]: -4.08%
inhibition [8]: 1.01%
inhibition [9]: 0.14%
inhibition [10]: -1.18%
inhibition [11]: -1.41%
inhibition [12]: 0.8%
inhibition [13]: -0.15%
inhibition [14]: 1.08%
inhibition [15]: 0.29%
inhibition [16]: 1.12%
inhibition [17]: 2.08%
inhibition [18]: -0.24%
inhibition [19]: 1.29%
inhibition [20]: 2.87%
